# Measured values taken from PubChem BioAssay AID720541 (National Center for Advancing Translational Sciences (NCATS), 2013).
# The campaign covered roughly 1,300 compounds. About 420 (32%) were called active. Another 32% or so got no clear call; they are omitted. The call rests on the fitted dose curve; in most records, active means well fitted inhibition curve with a large enough effect; inconclusive means small, poorly fitted or top-dose-only effect; inactive means no such curve, though single readings can be large or run the other way. The list shows a part of the results. Entries that show only a call come without a potency.
# Target: C-terminal-binding protein 1 (Homo sapiens) (UniProt Q13363)
# Experiment: qHTS for Inhibitors of the Phosphatase Activity of Eya2: Carboxyl-terminal binding protein (CtBP) Counterscreen for Cherry-picked Compounds; further: nearly all actives have a fitted effect of over 65% in size
# Conditions: purified protein-protein binding, AlphaScreen, 3 h; series mostly up to 46.1 µM
# Description: The Eya protein family is an essential co-activator of the Six1 transcription factor. Six1 is a developmental gene that is abnormally re-expressed in a large percentage of breast cancers. This over-expression plays a causal role in the initiation and metastatic development of breast cancers. The Eya family of protein is also found to contain a unique HAD phosphatase domain with protein tyrosine phosphatase activity which can potentially play a role in Six1-mediated breast tumorigenesis. Recently, Eya2 is found to dephosphorylate the histone variant H2AX and direct cells towards DNA repair instead of apoptosis in the event of DNA damage.
# A 1536 well format, fluorescence based qHTS assay was developed and used to target the phosphatase activity of Eya2 (AID 488837). In addition, a CtBP counterscreen was developed using the AlphaScreen technology to evaluate compound selectivity to target […]. The data herein reports the activity of the cherry-picked compounds against the CtBP AlphaScreen. Compounds that are active or have > 100 fold selectivity vs. the Eya2 activity were excluded for further characterization. Inactivity is the desired outcome for the CtBP counterscreen.
# NIH Chemical Genomics Center [NCGC]
# NIH Molecular Libraries Probe Centers Network [MLPCN]
# Assay Submitter (PI): Rui Zhao, University of Colorado Denver
# Four microliters of reagent (25 nM GST-E1A, 25 nM CtBP-6x HIS) was dispensed in a 1536 well Greiner plates. Twenty-three nanoliter of test compounds (final concentration of 2.5 nM - 46 uM) and positive control E1A peptide inhibitor (final concentration of 0.14 nM - 4.6 uM) were added to the plates using the Kalypsys pintool equipped with a 1536 pin head. The plates was then incubated at room temperature for 2 hours followed by addition of 1 uL Alpha bead donor / acceptor mix (20 ug/mL final concentration). The assay plates were incubated for additional 1 hour at room temperature and protected from light. The AlphaScreen signal was obtained using the PerkinElmer EnVision plate reader using the 680 nm excitation and 520 - 620 nm emission filters. The data was normalized to the E1A peptide inhibitor for maximum inhibition and DMSO treated wells as negative control.
# Potency means the concentration at half of the fitted maximal effect.
row,Structure (SMILES),Potency
1,CCN(CC)c1ccc(/C=N/N2CCN(Cc3ccccc3Cl)CC2)cc1,8.49 µM (active)
2,COc1cccc(OC)c1C(=O)OCC(=O)NCC1CCCCC1,inactive
3,C[n+]1ccc(/C=C/c2cc[n+](C)c3ccccc23)c2ccccc21,15.1 µM (active)
4,O=C(CSc1ccc2nnc(-c3ccccn3)n2n1)Nc1ccccc1F,7.57 µM (active)
5,COc1ccccc1C(CCNCc1ccc(N(C)C)cc1)c1ccc(OC(C)C)cc1 (centres undefined),6.01 µM (active)
6,CN(C)Cc1ccccc1Sc1cccc2ccccc12,inactive
7,Cn1c(=O)n(CCO)c(=O)c2c1nc(Br)n2Cc1ccccc1,inactive
8,COc1ccc(-c2noc(N3CCC(C(=O)Nc4cc(OC)ccc4OC)CC3)n2)cc1,inactive
9,N#CC1=C(N)n2c(s/c(=C\c3cccs3)c2=O)=C(C#N)C1c1cccs1 (centres undefined),13.5 µM (active)
10,Cc1ccc(S(=O)(=O)Nc2c(C)n(C)n(-c3ccccc3)c2=O)cc1C(=O)OC(C)C(=O)N(C)c1ccccc1 (centres undefined),inactive
11,CCC(=O)NC(=S)Nc1ccc(NC(=O)COc2ccc([N+](=O)[O-])cc2)cc1,inactive
12,O=c1nc2c(O)cccn2c2c1c(=O)[nH]c1ccccc12,3.79 µM (active)
13,Cc1oc(-c2ccc(-c3ccccc3)cc2)nc1CN(C)C1CCOC1 (centres undefined),inactive
14,COc1cc(NC(=O)CN2C(=O)CSc3ccc(S(=O)(=O)N4CCCC4)cc32)cc(OC)c1,inactive
15,CCC(C)Nc1ccc(NC(C)CC)cc1 (centres undefined),0.0849 µM (active)
16,CCOc1ccc2c(c1)-c1c(ssc1=S)C(C)(C)N2C(=O)CSC1=NCCS1,15.1 µM (active)
17,Cc1ccccc1-c1cnc(C(O)c2c(C)cccc2C)[nH]1 (centres undefined),inactive
18,COc1cc(N(C)C)ccc1/C=C1\C=Cc2ccccc21,8.49 µM (active)
19,Cc1cc(C)cc(C(=O)NC(=S)Nc2ccc3c(c2)OCCO3)c1,inactive
20,COc1ccc(S(=O)(=O)N2CCCCC2)cc1NC(=O)c1[nH]c(C)c(C(C)=O)c1C,inactive
21,O=S(=O)(Nc1cccc2cccnc12)c1ccccc1Br,9.53 µM (active)
22,Cc1ccc(OCC(=O)Nc2cc(NC(=O)COc3ccc(C)c(C)c3)cc(C(=O)O)c2)cc1C,inactive
23,CCc1ccc(NC(=O)COC(=O)c2ccccc2OCC(=O)N(C)C)cc1,inactive
24,O=C(Oc1ccc(-c2nnco2)cc1)c1ccco1,inactive

row,Structure (SMILES),Potency
1,COc1cc(OC)c(OC)cc1/C=C/c1nccc2ccccc12,7.57 µM (active)
2,CN(C)c1ccc(/C=C2\c3ccccc3-c3ccc(N(C)C)cc32)cc1,5.36 µM (active)
3,CC1(C)CC(=O)c2c(oc3ccc(NS(=O)(=O)c4cccc5cccnc45)cc23)C1,inactive
4,CN(C)c1ccc(/C=C2\C=Cc3ccccc32)cc1N,13.5 µM (active)
5,Cc1ccc(NC(=O)c2ccc3c(c2)OCO3)cc1S(=O)(=O)N1CCOCC1,8.49 µM (active)
6,O=C1/C(=C\c2cccc([N+](=O)[O-])c2O)SC(=S)N1Cc1ccccc1,8.49 µM (active)
7,Brc1ccc(CSc2ccc3nnc(-c4ccccn4)n3n2)cc1,13.5 µM (active)
8,Nc1ccc2c(c1)C(=O)c1cc(N)c(Cl)cc1-2,inactive
9,Cc1nc(COC(=O)c2c(C)nn(-c3ccccc3)c2C)cs1,inactive
10,CCOc1ccc(NC(=O)COc2cccc3cccnc23)cc1S(=O)(=O)N1CCCC1,16.9 µM (active)
11,CC1(C)Nc2cccc3c(N=Nc4ccc(N=Nc5ccccc5)c5ccccc45)ccc(c23)N1,3.38 µM (active)
12,Cc1nc(S/C(=C\c2ccc(-c3ccc(C(=O)O)c(Cl)c3)o2)C(=O)O)n[nH]1,13.5 µM (active)
13,CNc1ccc(/C=C2\C=Cc3ccccc32)cc1OC,8.49 µM (active)
14,CC(C)N=c1cc2n(-c3ccc(Cl)cc3)c3ccccc3nc-2cc1Nc1ccc(Cl)cc1,3.38 µM (active)
15,O=C(NCCCNC1CCCCC1)c1ccc(/C=N/O)nc1,13.5 µM (active)
16,CCOc1ccccc1O[C@H](c1ccccc1)[C@H]1CNCCO1,inactive
17,Cc1cc(C)cc(COc2ccc3c(C)c(CC(=O)O)c(=O)oc3c2C)c1,inactive
18,CC(=O)Nc1ccc(S(=O)(=O)NC2=C(N3CCN(Cc4ccccc4)CC3)C(=O)c3ccccc3C2=O)cc1,16.9 µM (active)
19,CC(C)(C)NC(=O)c1cccc(NC(=O)c2ccc(NC(=O)c3ccco3)cc2)c1,inactive
20,O=C(CCn1c(=O)oc2ccccc21)NCc1ccc2c(c1)OCO2,inactive
21,COc1ccc2oc(C(=O)Nc3cccc(S(=O)(=O)N4CCOCC4)c3)c(C)c2c1,inactive
22,COc1cc(/C=C2\SC(=S)N(CCC(=O)Nc3cccc(O)c3)C2=O)cc(OC)c1OC,inactive
23,O=c1oc(-c2ccco2)nc2ccccc12,13.5 µM (active)
24,CC12CC3(C)CC(C)(C1)CC(C(=O)NC(=S)N1CCOCC1)(C2)C3,inactive

row,Structure (SMILES),Potency
1,O=c1c(O)cccc2cc(O)c(O)c(O)c12,15.1 µM (active)
2,COc1ccc(-c2csc(-c3ccc(C(=O)O)cc3)n2)cc1,inactive
3,Cc1ccc(/C=C/C(=O)Nc2ccc(N(C)C)cc2)o1,15.1 µM (active)
4,CCOc1ccc(NC(=O)C2CC(=O)N(CCc3ccc(OC)c(OC)c3)C2)cc1OCC (centres undefined),19 µM (active)
5,Clc1ccc(-c2ccc(CNCc3ccccn3)o2)cc1,12 µM (active)
6,Cc1c(C(=O)O)cccc1-c1ccc(/C=C2\SC(=O)NC2=O)o1,inactive
7,N#C/C(=C\c1ccc(OC(=O)c2ccccn2)cc1)C(N)=O,12 µM (active)
8,Cc1ccc(-c2csc(NC(=O)c3ccccc3F)c2C(=O)O)cc1,9.53 µM (active)
9,N#C/C(=C\c1ccc(OC(=O)c2ccc(Cl)s2)cc1)c1nc2ccccc2[nH]1,inactive
10,CN1CCN(C(c2ccccn2)c2cc(Cl)c3cccnc3c2O)CC1 (centres undefined),1.51 µM (active)
11,O=C(CCS(=O)(=O)c1ccc(F)cc1)Nc1nc(-c2ccccn2)cs1,8.49 µM (active)
12,Cc1ccc(C(=O)Oc2ccc(N3C(=O)CCC3=O)c(C)c2)cc1,inactive
13,Cc1ccc(OCCSc2nc3ccccc3n2CCC(=O)O)c(C(C)C)c1,inactive
14,COc1cc(/C=C2/C=Cc3ccccc32)ccc1N(C)C,8.49 µM (active)
15,O=c1c2ccccc2nnn1CSc1nnc(C2COc3ccccc3O2)n1-c1ccccc1 (centres undefined),inactive
16,O=[N+]([O-])c1ccc(/C=C2\C=Cc3ccccc32)cc1,7.57 µM (active)
17,O=C(O)c1ccc(-c2ccc(/C=c3/sc4nc5ccccc5n4c3=O)o2)cc1Cl,4.26 µM (active)
18,COc1ccc(S(=O)(=O)N2CCC3CC2c2cc(N4CCOCC4)ccc23)cc1 (centres undefined),inactive
19,Cc1cc(C)c2nc(SCC(=O)N(C)C3CCS(=O)(=O)C3)cc(C)c2c1 (centres undefined),inactive
20,COc1cc2c(cc1OC)-c1cc(Nc3ccccc3)nc(=O)n1CC2,6.75 µM (active)
21,COc1cc(N)c(Cl)cc1C(=O)N[C@H]1CCN(CCCOc2ccc(F)cc2)C[C@H]1OC,inactive
22,COc1ccc(-c2cn3c(C)c(C(=O)NCc4ccc5c(c4)OCO5)sc3n2)cc1,inactive
23,O=C(CSc1ccc(-c2ccccn2)nn1)Nc1cccc(F)c1,inactive
24,COCC(C)n1c(-c2ccc3c(c2)NC(=O)CO3)csc1=Nc1ccc(OC(F)F)cc1 (centres undefined),inactive

row,Structure (SMILES),Potency
1,Cc1cc(O)cc(O)c1/C=N/NC(=O)c1ccc2c(c1)OCCO2,8.49 µM (active)
2,O=C(C1CCN(c2nnc(-n3cccc3)s2)CC1)N1CCOCC1,inactive
3,CC(=O)NC(c1ccc(Cl)cc1)c1ccc2cccnc2c1O (centres undefined),1.9 µM (active)
4,Nc1ccccc1C(=O)NNc1c2ccccc2nc2ccccc12,6.75 µM (active)
5,CC(=O)c1cccc(-c2cnc3c(NC=O)cc(-c4ccc(N(C)C)cc4)cn23)c1,inactive
6,COc1ccc2c(c1)sc1nc(=O)ccn12,inactive
7,O=S(c1cc(Cl)cc(Cl)c1O)c1cc(Cl)cc(Cl)c1O,3.38 µM (active)
8,CCOc1ccc(S(=O)(=O)Nc2cc(SCC(=O)O)c(O)c3ccccc23)cc1,21.3 µM (active)
9,CN(C)c1ccc(NC(=O)CC(NCc2ccccn2)C(=O)O)cc1 (centres undefined),1.07 µM (active)
10,Cc1ccc(CNC(=O)C2CCN(S(=O)(=O)c3ccc4nc5c(c(C(=O)O)c4c3)CC(C)CC5)CC2)cc1 (centres undefined),10.7 µM (active)
11,COC(=O)C(Sc1ccc(Cl)cc1)C1SC(=S)N(Cc2ccccc2)C1=O (centres undefined),inactive
12,COc1ccc(-c2c(N)cnc(C(=O)O)c2C)c(OCc2ccccc2)c1OC,12 µM (active)
13,CCC(C)Nc1nc(-c2ccccn2)nc2ccccc12 (centres undefined),9.53 µM (active)
14,COc1ccc(-c2cc(C3CCNCC3)[nH]n2)cc1,inactive
15,Cc1cc(C)c(C#N)c(Sc2nnnn2-c2ccccc2)n1,inactive
16,CC1=CC(=O)Nc2ncccc2O1,15.1 µM (active)
17,CC1=CC(C)(C)n2c(O)c(C3=NC(=S)NC3=O)c3cc(OC(=O)c4cccc5ccccc45)cc1c32,inactive
18,CC(=O)Nc1ccc(S(=O)(=O)NCc2ccc3[nH]c(C)cc3c2)cc1,inactive
19,Cc1cc(O)c(-c2cc(O)c(C)cc2O)cc1O,inactive
20,CN(C1=C(N2CCCCC2)C(=O)c2ccccc2C1=O)c1ccccc1,1.9 µM (active)
21,C[C@@]12CCC=C[C@H]1[C@H](c1ccc3ccccc3c1/C=C/c1ccccc1)N(Cc1ccccc1)C2=O,inactive
22,COc1ccccc1Nc1nc(-c2ccc3c(c2)NC(=O)CO3)cs1,inactive
